This note sets out measurements from PubChem BioAssay (NCI).

Compounds without any hit were thinned out: in the full panel of roughly 83,000, 20% have a hit.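 Single-concentration screen, 48 h exposure, 96-well plates. Endpoint: percent growth. Below 10 = active.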 Active and inactive are the calls of the source.

The first experiment deals with SW-620 colon. In words: NCI-60 one-dose screen, 48 h (100 = growth as untreated, 0 = no growth, -100 = all killed). Particulars: 10 µM unless noted.
For the compound `CNc1ncc2cc(-c3ccc(-c4ncccc4F)cc3Cl)c(=O)n(CC3OCC(N)CO3)c2n1` (configuration not stated), the growth was 99.1% (inactive). On the same count and under the same terms, for `C#C[C@]1(O)CC[C@H]2[C@@H]3CC=C4c5sc(-c6ccc7c(c6)OCO7)nc5CC[C@]4(C)[C@H]3CC[C@@]21C` the value was 2.53% (active); for `C=CCn1c(SCC(=O)Nc2ccc(C(=O)/C=C/c3ccc(C)cc3)cc2)nnc1-c1c[nH]c2ccccc12`, 96.9% (inactive).

The next experiment concerns MCF7 breast. The description is as above. Particulars: 10 µM unless noted.
On to `O=S(=O)(NCCNc1nccc(-n2cnc3ccccc32)n1)c1ccc(Br)cc1`, for which the growth was 78.4% (inactive). Take `NS(=O)(=O)c1ccc(Nc2nc(N/N=C/c3ccccn3)nc(Nc3ccccc3)n2)cc1`: the growth was 1.45% (active). Regarding `NC(N)=Nc1ccc(Oc2cccc(Nc3ccc(Br)c(C(F)(F)F)c3)c2)cc1`, the growth is -1.08% (active). Still for that read-out and setting: the value for `O=c1[nH]c2ccccc2cc1CSc1ccccc1Nc1nccc(-c2ccc(Cl)cc2)n1` was 81.1% (inactive); that for `COc1ccccc1C(=O)Nc1cccc2c1C(=O)C(=O)C=C2` was 81% (inactive). As for `CCO/C=N/C1=C(C#N)C(c2ccc(F)cc2)c2sc3c(C)cccc3c2O1` (configuration not stated), the growth is 14.6% (inactive). Same read-out and setting: the value for `O=C(NNc1nc2cc(F)ccc2n2c(CN3CCCC3)ccc12)c1cnccn1` was 4.57% (active). With `COc1cc(-c2nn(C(C)(C)C)cc2-c2ccnc(NCCCNS(=O)(=O)c3ccccc3)n2)ccc1Cl`, the growth was 70.1% (inactive).

With `O=C(NCc1ncc[nH]1)c1ccc(-c2nc3ccc4[nH]ncc4c3c3c2CCCC3)cc1`, the growth is 1.62% (active). Take `O=C(NNc1nc2cc(F)ccc2n2c(CO)ccc12)c1cnccn1`: the growth was 8.73% (active). On to `O=[N+]([O-])c1cc(/C=N/Nc2nc(N/N=C/c3ccc(Cl)c([N+](=O)[O-])c3)nc(N3CCCCC3)n2)ccc1Cl`, for which the growth is 0.909% (active).

With `COc1c(N2CC3CCCNC3C2)c(F)cc2c(=O)c(C(=O)N/N=C/c3ccccc3)cn(C3CC3)c12` (configuration not stated), the growth is 84.1% (inactive). On the same count and under the same terms, for `O=C(CNc1nc(-c2cccc([N+](=O)[O-])c2)cs1)Nc1cccc(Cl)c1` the value was 91.3% (inactive); for `O=S(=O)(NCCNc1nccc(-n2cnc3ccccc32)n1)c1ccc(C(F)(F)F)cc1`, 34.9% (inactive); for `CC(C)(C)c1ccc(C(=O)Nc2sc3c(c2C(N)=O)CC/C(=N\O)C3)cc1`, 5.51% (active).

As to `CC(=O)c1nnn(-c2c(C(=O)n3nc(C)cc3C)sc(=S)n2-c2ccccc2)c1C`, the growth was 89.2% (inactive). On the same count and under the same terms, for `CNC(=O)c1c(NC(=O)c2ccccc2C(F)(F)F)sc2c1CCC(=O)C2` the value was 13.9% (inactive); for `O=C(NNc1nc2cc(F)c(F)cc2n2cccc12)c1cnccn1`, 14% (inactive); for `COc1cc(Nc2c(C#N)cnn3cc(-c4cnn(CC(C)(C)O)c4)cc23)ccc1Cl`, 48% (inactive). Same read-out and setting: the value for `CCCCCCCn1cc2c(N[C@H](C)c3ccccc3)ncnc2n1` was 90.3% (inactive). Same read-out and setting: for `O=C(Cn1cc(-c2ccccc2)nn1)Nc1nc(-c2ccc(Cl)cc2)cs1` the value was 87% (inactive); for `CCOC(=O)C(=O)CC(=O)N1C(=S)NC(=O)C1CC(C)C` (configuration not stated), 95.8% (inactive); for `O=C1Nc2ccccc2/C1=C/c1ccc(CO)n1-c1ccc(Cl)cc1`, 24.1% (inactive). For the compound `CCO/C=N/C1=C(C#N)C(c2ccc(OC)cc2)c2sc3c(CC)cccc3c2O1` (configuration not stated), the growth is 24.6% (inactive). Still for that read-out and setting: the value for `O=C1[C@@H]2Cc3c([nH]c4ccccc34)[C@H](c3c(Cl)cccc3Cl)N2C(=O)CN1C1CCN(CC2CCCCC2)CC1` was 18.4% (inactive); that for `Cc1nn(-c2ccccc2)c2ncnc(N/N=C/c3cccc(O)c3)c12` was 17.8% (inactive). The same measure, in the same setting: the value for `CS(=O)(=O)Nc1cc(-c2ccc3ncc(C#N)c(NCc4cccc(F)c4)c3c2)cnc1Cl` was 0.85% (active); that for `Cc1ccc(-n2cc(/C=C/C(=O)c3ccc(O)cc3)c(-c3ccc(S(C)(=O)=O)cc3)n2)cc1` was 24.8% (inactive); that for `CC1(C)NCCC[C@]2(C)[C@H]3C/C(=N\O)C4[C@@H]5C[C@@](C)(CO)CC[C@]5(C)CC[C@@]4(C)[C@]3(C)CC[C@@H]12` (some centres not stated) was 86.9% (inactive). The same measure, in the same setting: the value for `C#CCNC1CCC(c2csc(C#C)n2)=C1C` (configuration not stated) was 61.1% (inactive); that for `NS(=O)(=O)c1ccc(Nc2nc(Nc3ccccc3)nc3nnc(SCC(=O)NC4CCCCC4)n23)cc1` was 100% (inactive); that for `O=C(CNc1nc(-c2cccc([N+](=O)[O-])c2)cs1)Nc1cccc([N+](=O)[O-])c1` was -1.07% (active). With `O=C(CSc1nc2ccccc2c(=O)n1-c1ccc(Cl)cc1)N/N=C/c1ccc(N2CCCCC2)cc1`, the growth was 67.5% (inactive). Turning to `O=C(c1ccc(Cl)cc1)C1[C@H](c2ccc(Cl)cc2)[C@@H](c2ccccc2)NC12C(=O)Nc1ccccc12` (some centres not stated), the growth was 13.2% (inactive). On the same count and under the same terms, for `CC(=O)c1ccc(Nc2nc(SCC(C)C)nc(-c3ccc(F)cc3)c2C#N)cc1` the value was 114% (inactive). Still for that read-out and setting: the value for `Fc1ccc(-c2cc3nc(C(Cl)Cl)nc(-c4ccc(F)cc4)n3n2)cc1` was 24.2% (inactive); that for `CNc1ncc2cc(-c3ccc(-c4ncccc4F)cc3Cl)c(=O)n(CC3OCC(N)CO3)c2n1` (configuration not stated) was 101% (inactive).

`C#C[C@]1(O)CC[C@H]2[C@@H]3CC=C4c5sc(-c6ccc7c(c6)OCO7)nc5CC[C@]4(C)[C@H]3CC[C@@]21C`: the growth is -1.98% (active). The same measure, in the same setting: the value for `C=CCn1c(SCC(=O)Nc2ccc(C(=O)/C=C/c3ccc(C)cc3)cc2)nnc1-c1c[nH]c2ccccc12` was 20.2% (inactive).
